Experimental findings from PubChem BioAssay are described below.

In test [1] the target is Tumor necrosis factor receptor superfamily member 10B (Homo sapiens) (UniProt O14763). Briefly: caspase-8 TRAIL sensitization, hit retest, confirmation, cell-based, NB7+caspase-8, with/without TRAIL, luminescence panel (AID 651596). The following applies: NB7 neuroblastoma + caspase-8, TRAIL sensitization, luminescence viability, with TRAIL, mean of runs, at 10 µM, stronger effect = higher value.

Experiment in test [2]: as above
The following applies: NB7 neuroblastoma + caspase-8, without TRAIL, luminescence viability, without TRAIL, mean of runs, at 10 µM.

The target in test [3] is Tumor necrosis factor receptor superfamily member 10B (Homo sapiens) (UniProt O14763). In words: TRAIL sensitizers in caspase-8 expressing neuroblastoma cells, dose response, NB7 cells plus caspase-8, luminescence, panel (AID 652002). The following applies: NB7 neuroblastoma +caspase-8, TRAIL sensitization, luminescence viability, NB7+Caspase-8, with TRAIL, run 1; at 12.5 µM (top of the series).

Test [4] has the same target. The description is as above. The conditions noted are these: NB7 neuroblastoma +caspase-8, TRAIL sensitization, luminescence viability, NB7+Caspase-8, with TRAIL, run 2; at 12.5 µM (top of the series).
Experiment in test [5]: as above
The conditions noted are these: NB7 neuroblastoma +caspase-8, no TRAIL, compound-alone cytotoxicity counter-screen, luminescence viability, NB7+Caspase-8, run 1; at 12.5 µM (top of the series) unless noted.

Experiment in test [6]: as above
The following applies: NB7 neuroblastoma +caspase-8, no TRAIL, compound-alone cytotoxicity counter-screen, luminescence viability, NB7+Caspase-8, run 2; at 12.5 µM (top of the series) unless noted.

Sequence of Tumor necrosis factor receptor superfamily member 10B (Homo sapiens) (O14763 whole entry, looked up): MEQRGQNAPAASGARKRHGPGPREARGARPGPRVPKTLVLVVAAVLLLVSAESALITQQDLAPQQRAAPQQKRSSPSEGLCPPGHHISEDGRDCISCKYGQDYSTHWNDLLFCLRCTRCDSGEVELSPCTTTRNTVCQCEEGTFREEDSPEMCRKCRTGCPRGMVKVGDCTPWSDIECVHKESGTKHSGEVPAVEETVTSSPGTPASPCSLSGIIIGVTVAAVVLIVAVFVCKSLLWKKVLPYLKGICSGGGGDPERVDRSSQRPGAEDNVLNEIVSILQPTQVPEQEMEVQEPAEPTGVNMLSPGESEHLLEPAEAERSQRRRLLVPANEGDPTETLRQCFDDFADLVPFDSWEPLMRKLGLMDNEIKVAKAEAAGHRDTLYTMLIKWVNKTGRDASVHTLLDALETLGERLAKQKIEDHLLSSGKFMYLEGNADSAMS

Turning to `O=C(Nc1ccc(Br)cc1F)c1ccc2c(c1)OCCO2`, the results for the activity in test [1] and in test [2] were 56.6% and 43%, respectively. The activity, % sensitization was 35.1% in test [3], 39.5% in test [4], 7.23% in test [5] and 34.6% in test [6].

Regarding `COc1ccccc1/C=C/C=N/n1c(-c2cc(-c3ccccc3)n[nH]2)n[nH]c1=S`, the activity came out at 71.2% in test [1] and 39.3% in test [2]. The activity, % sensitization was -29.9% in test [3], -8.86% in test [4], 10.6% in test [5] and -34.4% in test [6].

Regarding `Cn1c(=O)c2c(SCC(=O)Nc3ccccc3F)nc(C3CC3)nc2n(C)c1=O`, the activity in test [1] came out at 50.8%; in test [2] it was 44.9%. The activity, % sensitization was -6.81% in test [3], -10.3% in test [4], -1.87% in test [5] and -25.4% in test [6].

For `CN1C[C@@H]2[C@@H]3C(=O)N(Cc4ccccc4)C(=O)[C@@H]3[C@](Cc3ccccc3)(C1=O)N2C(=O)c1ccc(C(C)(C)C)cc1`, the activity in test [1] was 74.5%; in test [2], 47.9%. Besides, the activity, % sensitization is -1.09% in test [3], 15.8% in test [4], 7.44% in test [5] and -17% in test [6].

Turning to `CN(C(=O)COC(=O)c1cnc(Cl)c(Cl)c1)C1CCCCC1`, the activity in test [1] worked out at 68.5%; in test [2], 47.4%. The activity, % sensitization in test [3] is 11.9%; in test [4], 14.2%; in test [5], -5.35%; in test [6] it was 13.1%.

Consider `O=C(NNC(=O)c1cc(OCC(F)(F)F)ccc1OCC(F)(F)F)c1ccc(Cl)c(Cl)c1`, for which the activity is 63.5% in test [1] and 50.9% in test [2]. Also, the activity, % sensitization in test [3] is -9.65%; in test [4] it was 2.58%; in test [5] it was -2.88%; in test [6], 0.592%.

As for `COc1ccc(OCC(=O)N/N=C/C=C/c2ccccc2)cc1`, the activity in test [1] was determined as 59.4%; in test [2], 45.4%. Besides, the activity, % sensitization was determined as 44.7% in test [3], 46.1% in test [4], 31.1% in test [5] and 41.1% in test [6].

On to `CCOc1ccc2nc(NC(=O)c3cccc(-c4cc5ccccc5oc4=O)c3)sc2c1`, for which the activity in test [1] came to 56.2%; in test [2] it was 31.1%. Moreover, the activity, % sensitization in test [3] is -26.2%; in test [4], -15.7%; in test [5], -20.2%; in test [6], -25.4%.

Consider `CC(C)Cc1nc2oc3c(Cl)ncnc3c2c2c1CCCC2`, for which the activity was 55.5% in test [1] and 49.8% in test [2]. Moreover, the activity, % sensitization is -5.07% in test [3], -15% in test [4], -9.85% in test [5] and -8.86% in test [6].

As to `CCOc1ccc(-c2cc(C(=O)N3CCC(C)CC3)c3ccccc3n2)cc1`, the values for the activity in test [1] and in test [2] were 53.4% and 47.2%, respectively. The activity, % sensitization in test [3] was 23.7%; in test [4], 31.6%; in test [5] it was -3.22%; in test [6], -9.62%.

Take `Cc1ccc2oc(-c3cccc(N)c3)nc2c1`: the activity in test [1] worked out at 60.5%; in test [2], 46.2%. Also, the activity, % sensitization in test [3] amounted to 45.8%; in test [4], 58.3%; in test [5] it was 53%; in test [6], 34%.

Turning to `Cc1cc(-c2ccccc2)nc(Nc2nc3c(C)cccc3c(=O)[nH]2)n1`, the activity in test [1] amounted to 59.1%; in test [2] it was 38%. The activity, % sensitization in test [3] stood at 41.7%; in test [4] it was 10.5%; in test [5], 22.2%; in test [6], 5.22%.

Regarding `COC(=O)CSc1nc2cc(C)ccc2cc1C#N`, the activity was found to be 63.1% in test [1] and 53.9% in test [2]. In addition, the activity, % sensitization was determined as 45.7% in test [3], 53.4% in test [4], 15.2% in test [5] and 24.1% in test [6].

In the case of `COc1cccc(NC(=O)Nc2nccc(C)n2)c1`, the results for the activity in test [1] and in test [2] were 64.5% and 53%, respectively. Besides, the activity, % sensitization in test [3] turned out to be 46.7%; in test [4], 47.6%; in test [5], 25.8%; in test [6] it was 11.9%.

For the compound `NNC(=O)C1CCCn2c1nc1sc3c(c1c2=O)CCCC3` (centres undefined), the activity in test [1] is 51%; in test [2], 52.8%. For the same compound, the activity, % sensitization was 5.3% in test [3], -9.76% in test [4], -17.6% in test [5] and 12.5% in test [6].

With `Cc1cc2nc3ccc(N(C)C)cc3nc2cc1N`, the activity in test [1] is 52.4%; in test [2], 32.9%. The activity, % sensitization in test [3] was determined as 38.9%; in test [4], 39.1%; in test [5] it was 24.2%; in test [6], 12.1%.

For the compound `CC1(C)N=C(N)N=C(N)N1c1ccc(CCCCc2ccccc2)cc1`, the activity is 53.6% in test [1] and 54.3% in test [2]. Moreover, the activity, % sensitization came to 58.2% in test [3], 52.2% in test [4], 1.29% in test [5] and 66.9% in test [6].

`CC(C)(C)OC(=O)NCc1ccc(NC(=O)c2nc[nH]c2C(=O)N[C@@H](Cc2ccccc2)C(=O)OCc2ccccc2)cc1`: the activity turned out to be 63.8% in test [1] and 11.5% in test [2]. For the same compound, the activity, % sensitization in test [3] is -11%; in test [4], 1.84%; in test [5], -8.6%; in test [6], -21.5%.

As to `O=C(N/N=C/c1cccnc1)c1ccc2c(c1)OCO2`, the activity in test [1] turned out to be 51.9%; in test [2], 42.5%. Moreover, the activity, % sensitization stood at 32.8% in test [3], 32.4% in test [4], 32.2% in test [5] and 46.2% in test [6].

On to `Cc1nc(Cl)c2oc3ccccc3c2n1`, for which the activity in test [1] worked out at 84%; in test [2] it was 31.1%. Further, the activity, % sensitization in test [3] was -4.95%; in test [4] it was -0.917%; in test [5], -7.33%; in test [6], -8.16%.

Regarding `CCOC(=O)c1sc(NC(=O)Nc2ccc(F)cc2)nc1C`, the activity turned out to be 56.6% in test [1] and 44.6% in test [2]. The activity, % sensitization was 29% in test [3], 12.6% in test [4], -5.48% in test [5] and -3.68% in test [6].

Consider `CC1(Cc2ccc(OC(F)(F)F)cc2)C(=O)Nc2ccc(S(=O)(=O)NC3CCCCC3)cc21` (centres undefined), for which the activity in test [1] was 46.4%; in test [2] it was 31%. The activity, % sensitization in test [3] is -0.836%; in test [4], -0.606%; in test [5], 23.3%; in test [6], 28.2%.

As for `Cc1ccc(S(=O)(=O)Nc2ccccc2C(=O)Nc2nc(-c3ccc(F)cc3)cs2)cc1`, the values for the activity in test [1] and in test [2] were 56.5% and 51.6%, respectively. In addition, the activity, % sensitization came to 32% in test [3], 39.6% in test [4], 24.6% in test [5] and 40.4% in test [6].

As to `Cc1nn(-c2ccccc2)c2nc(N)c(C#N)c(-c3ccc(F)cc3)c12`, the activity in test [1] is 61.9%; in test [2], 46.8%. Further, the activity, % sensitization is -8.21% in test [3], 4.3% in test [4], 6.23% in test [5] and 37.2% in test [6].

With `CCOc1ccc(/C=C/C(=O)Nc2cccc(C(C)=O)c2)cc1`, the values for the activity in test [1] and in test [2] were 50.7% and 37.2%, respectively. In addition, the activity, % sensitization in test [3] amounted to 14.7%; in test [4], 23.8%; in test [5], 37.9%; in test [6] it was 17.4%.

As to `CC(C)C(=O)Nc1ccc(NC(=O)c2ccccn2)cn1`, the activity in test [1] is 53.6%; in test [2], 53%. Moreover, the activity, % sensitization in test [3] worked out at 34.7%; in test [4] it was 36.7%; in test [5], 8.97%; in test [6], 37.8%.

As to `COCCNc1c(-c2cc3ccc(C)c(C)c3[nH]c2=O)nc2ccccn12`, the activity in test [1] turned out to be 64.9%; in test [2], 47.6%. The activity, % sensitization in test [3] was 60.1%; in test [4], 54.8%; in test [5], -1.27%; in test [6], 53.5%.

`CC(C)CCn1cnc2c([nH]c3cccc(Cl)c32)c1=O`: the activity in test [1] stood at 60.6%; in test [2] it was 52.9%. Further, the activity, % sensitization in test [3] was -14.6%; in test [4], -14%; in test [5] it was -4.11%; in test [6] it was 0.76%.

In the case of `COc1ccccc1C=NNC(=O)NN=Cc1ccccc1OC`, the values for the activity in test [1] and in test [2] were 61% and 46.5%, respectively. Further, the activity, % sensitization in test [3] was found to be 42.5%; in test [4] it was 48.3%; in test [5] it was 54.1%; in test [6] it was 35.8%.
